# Reference: the supplement of paper PMC8975748
# Structures can show the parent of a compound that is named as a salt.
# Test system: Saccharomyces cerevisiae BY4741 SeMeCo community
# Assay: z-score of subpopulation abundance vs DMSO median, subpopulation auxotrophic for LU; higher = larger share of this subpopulation than in DMSO controls
# Settings: 10 µM; 24 h; SM minimal medium; subpopulation (auxotrophy): LU
# Procedure: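 Fluorescent four-plasmid SeMeCo (self-establishing metabolically cooperating S. cerevisiae BY4741 community; plasmids pH-mRuby2, pL-mWasabi, pU-eCFP, pM-TagRFP657) was grown 24 h in minimal SM medium with each Selleck FDA-approved drug at 10 µM in 384-well plates. Cells were fixed and imaged by high-content confocal microscopy. For each auxotrophic subpopulation (and the prototroph), a z-score gives the deviation from the DMSO vehicle-control population median.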
row,Compound,z-score of subpopulation abundance
1,CC1(C)SC2C(N)C(=O)N2C1C(=O)O (stereo not given) [6-Aminopenicillanic acid],0.32
2,C[N+](C)(C)CCCCCCCCCC[N+](C)(C)C [Decamethonium Bromide],-0.59
3,COc1ccc2c3c([nH]c2c1)C(C)=NCC3 [Harmaline],-7.5
4,O=c1cccc2n1C[C@@H]1CNC[C@H]2C1 [Cytisine],0.11
5,CN1C(=O)COc2c(C(=O)NC3CN4CCC3CC4)cc(Cl)cc21 (stereo not given) [Azasetron HCl],-0.43
6,N[C@@H]1C[C@H]1c1ccccc1 [Tranylcypromine (2-PCPA) HCl],-0.31
7,C[C@H]1O[C@H](O[C@H]2[C@H](O)[C@@H](O)[C@@H](O)[C@H](O)[C@@H]2O)[C@@H](N)C[C@@H]1NC(=N)C(=O)O [Kasugamycin hydrochloride],0.49
8,CCOC(=O)Nc1ccc(NCc2ccc(F)cc2)cc1N [Retigabine],-1.25
9,CCC1=C[C@H]2CN3CCc4c([nH]c5ccccc45)[C@](C(=O)OC)(C2)[C@H]13 [Catharanthine],-0.64
10,C=CCN1C[C@H](C(=O)N(CCCN(C)C)C(=O)NCC)C[C@@H]2c3cccc4[nH]cc(c34)C[C@H]21 [Cabergoline],1.61
11,N#Cc1nn(-c2c(Cl)cc(C(F)(F)F)cc2Cl)c(N)c1[S+]([O-])C(F)(F)F (stereo not given) [Fipronil],0.06
12,CCN(C)C(=O)Oc1cccc([C@H](C)N(C)C)c1 [Rivastigmine],-1.09
13,CCN(C)C(=O)Oc1cccc([C@H](C)N(C)C)c1 [Rivastigmine Tartrate],0.44
14,CN[C@@H]1[C@@H](O)[C@@H](O[C@@H]2[C@@H](O)[C@H](O[C@H]3O[C@H]([C@@H](C)O)[C@@H](O)[C@H](O)[C@H]3N)[C@@H](N)C[C@H]2N)OC[C@]1(C)O [Geneticin (G418 Sulfate)],0.61
15,CC[N+](C)(CC)CCOC(=O)C(O)(c1ccccc1)c1ccccc1 [Methylbenactyzine Bromide],-0.58
16,CC[C@@H](C(N)=O)N1CCCC1=O [Levetiracetam],-0.25
17,CN[C@@H]1[C@@H](O)[C@@H](O[C@@H]2[C@@H](O)[C@H](O[C@H]3O[C@H](CN)CC[C@H]3N)[C@@H](N)C[C@H]2N)OC[C@]1(C)O.CN[C@@H]1[C@@H](O)[C@@H](O[C@@H]2[C@@H](O)[C@H](O[C@H]3O[C@H]([C@@H](C)N)CC[C@H]3N)[C@@H](N)C[C@H]2N)OC[C@]1(C)O.CN[C@@H]1[C@@H](O)[C@@H](O[C@@H]2[C@@H](O)[C@H](O[C@H]3O[C@H]([C@@H](C)NC)CC[C@H]3N)[C@@H](N)C[C@H]2N)OC[C@]1(C)O [Gentamicin Sulfate],-0.15
18,CN1[C@@H]2CC[C@H]1C[C@@H](OC(=O)C(CO)c1ccccc1)C2 (stereo not given in full) [Atropine sulfate monohydrate],-0.08
19,NC(=O)CN1CCCC1=O [Piracetam],1.37
20,CN(C)[C@@H]1C(=O)C(C(N)=O)=C(O)[C@@]2(O)C(=O)C3=C(O)c4c(O)ccc(Cl)c4[C@@](C)(O)[C@H]3C[C@@H]12 [Chlortetracycline HCl],-0.72

row,Compound,z-score of subpopulation abundance
1,O=c1[nH]c2ccccc2n1CCCN1CCC(n2c(=O)[nH]c3cc(Cl)ccc32)CC1 [Domperidone],0.48
2,COc1cc2c(cc1OC)C1CC(=O)C(CC(C)C)CN1CC2 (stereo not given) [Tetrabenazine (Xenazine)],-0.11
3,COc1ccc(C(CN(C)C)C2(O)CCCCC2)cc1 (stereo not given) [Venlafaxine HCl],-0.06
4,NCCc1c[nH]c2ccc(O)cc12 [Serotonin HCl],-0.51
5,C=CN1CCCC1=O.II [Povidone iodine],0.69
6,CC(C)(O)C(Cl)(Cl)Cl [Chlorobutanol],0.52
7,Oc1cccc2cccnc12 [8-Hydroxyquinoline],-0.63
8,C=C(C)[C@H]1Cc2c(ccc3c2O[C@@H]2COc4cc(OC)c(OC)cc4[C@@H]2C3=O)O1 [Rotenone (Barbasco)],0.18
9,CCCN1C[C@H](CSC)C[C@@H]2c3cccc4[nH]cc(c34)C[C@H]21 [Pergolide Mesylate],-0.8
10,C[N+]12CCC(CC1)C(OC(=O)C(O)(c1ccccc1)c1ccccc1)C2 (stereo not given) [Clidinium Bromide],0.83
11,Cc1cc(O)ccc1Cl [Chlorocresol],-0.74
12,CCOC(=O)Nc1ccc(NCc2ccc(F)cc2)cc1N [Retigabine 2HCl],-0.86
13,CN1[C@@H]2C[C@@H](OC(=O)[C@H](CO)c3ccccc3)C[C@H]1[C@@H]1O[C@@H]12 [Scopolamine HBr],0.22
14,O=[N+]([O-])C(Br)(CO)CO [Bronopol],0.26
15,Cc1cc(C(C#N)c2ccc(Cl)cc2)c(Cl)cc1NC(=O)c1cc(I)cc(I)c1O (stereo not given) [Closantel],0.89
16,C[C@@H]1CC[C@H]2[C@@H](C)C(=O)O[C@@H]3O[C@@]4(C)CC[C@@H]1[C@]32OO4 [Artemisinin],-0.94
17,CC(C)=CCOc1c2occc2cc2ccc(=O)oc12 [Imperatorin],0.92
18,Cn1cc(C2=C(c3cn(C4CCN(Cc5ccccn5)CC4)c4ccccc34)C(=O)NC2=O)c2ccccc21,0.66
19,O=C(O[C@H]1C[N+]2(CCCOc3ccccc3)CCC1CC2)C(O)(c1cccs1)c1cccs1 [Aclidinium Bromide],0.07
20,"NCC(O)c1ccc(O)cc1 (racemic) [(+,-)-Octopamine HCl]",-0.38
